From PubChem BioAssay AID485346 (Sanford-Burnham Center for Chemical Genomics, 2010)
The campaign covered roughly 330,000 compounds. About 10,000 (3%) were called active. The sample holds actives, similar compounds and a random draw of the others, so the mix is not that of the screen.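 How the source made its calls: active means inhibition of at least 50% at 8 µM in the primary screen; inactive means the rest.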

Target: Protein Mdm4 (Homo sapiens) + E3 ubiquitin-protein ligase Mdm2 (Homo sapiens) (UniProt O15151+Q00987)
Sequence (O15151 whole entry, looked up): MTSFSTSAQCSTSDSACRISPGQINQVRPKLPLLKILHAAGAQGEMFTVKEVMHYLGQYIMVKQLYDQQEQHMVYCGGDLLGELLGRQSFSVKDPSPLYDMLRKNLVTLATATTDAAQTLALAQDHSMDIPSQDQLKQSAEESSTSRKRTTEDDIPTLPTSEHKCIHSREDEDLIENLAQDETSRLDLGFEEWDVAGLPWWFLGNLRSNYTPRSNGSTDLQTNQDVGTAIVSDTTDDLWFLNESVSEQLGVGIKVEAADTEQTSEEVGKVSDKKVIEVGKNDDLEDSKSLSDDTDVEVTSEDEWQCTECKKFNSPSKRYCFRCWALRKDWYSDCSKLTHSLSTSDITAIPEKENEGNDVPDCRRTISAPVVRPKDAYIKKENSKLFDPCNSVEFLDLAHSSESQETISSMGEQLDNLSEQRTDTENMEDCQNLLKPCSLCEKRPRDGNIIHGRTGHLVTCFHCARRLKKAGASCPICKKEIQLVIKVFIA
Sequence (Q00987 whole entry, looked up): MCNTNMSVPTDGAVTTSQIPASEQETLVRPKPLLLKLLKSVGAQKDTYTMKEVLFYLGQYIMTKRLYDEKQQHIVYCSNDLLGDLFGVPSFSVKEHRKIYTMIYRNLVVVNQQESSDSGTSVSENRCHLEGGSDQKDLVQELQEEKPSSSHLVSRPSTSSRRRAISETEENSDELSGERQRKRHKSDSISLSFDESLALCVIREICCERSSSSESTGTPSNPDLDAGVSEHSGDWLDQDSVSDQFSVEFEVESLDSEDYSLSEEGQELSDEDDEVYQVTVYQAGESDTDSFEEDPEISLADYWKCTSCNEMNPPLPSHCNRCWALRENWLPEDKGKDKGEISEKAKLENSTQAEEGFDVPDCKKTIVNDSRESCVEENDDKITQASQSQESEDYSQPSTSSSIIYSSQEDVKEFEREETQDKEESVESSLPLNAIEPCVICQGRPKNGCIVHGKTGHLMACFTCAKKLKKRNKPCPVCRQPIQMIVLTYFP
Assay: inhibitors of human Mdm2-MdmX association, primary screen, cell-based, luminescence, split luciferase, SaOS-2, uHTS (AID 485346)
Conditions: SaOS-2 split-luciferase Mdm2/MdmX complementation, at 8 µM, stronger effect = higher value

| SMILES | inhibition |
| --- | --- |
| Cn1c(C(=O)N2CCC(C(=O)N3CCC4(CC3)OCCO4)CC2)cc2sccc21 | -1.94% (inactive) |
| O=C(NC(c1ccc(Cl)cc1)P(=O)(Oc1ccccc1)Oc1ccccc1)OCc1ccccc1 (stereo not given) | 18.9% (inactive) |
| CC(=O)N1CN2CN(C(C)=O)CC(C(=O)c3ccc(Br)cc3)(C2)C1 | 26.2% (inactive) |
| Cc1nc2ccccc2c(=O)n1-c1ccc(Cl)cc1Cl | -13.3% (inactive) |
| COC(=O)C1=C(c2ccc(F)cc2OCc2ccccc2)C[C@@H]2CC[C@H]1N2C(=O)NCc1ccc(OC)c(OC)c1 | 14.8% (inactive) |
| CC[C@H]1CC2CN3CCc4c([nH]c5ccccc45)C(C(=O)OC)(C2)C13 (stereo not given in full) | 33.7% (inactive) |
| O=C1NC(=O)N(CCc2ccc(F)cc2)C(=O)/C1=C/C=C/c1ccccc1 | 99.4% (active) |
| CC(=O)c1ccc(OC(NC(=O)Cc2ccccc2)C(Cl)(Cl)Cl)cc1 (stereo not given) | 6.38% (inactive) |
| CNC(=O)O/N=C(\N)Cc1csc2ccc(Cl)cc12 | 97.6% (active) |
| C/C(=N/O)c1ccc2ccc3ccccc3c2c1 | -52.9% (inactive) |
| Cc1cc(N2C(=O)C3CCCN3C2c2ccc(Cl)c(Cl)c2)no1 (stereo not given) | -4.12% (inactive) |
| COc1ccc(CCn2c(O)c(C=NC3CC3)c(=O)[nH]c2=O)cc1OC | 24.7% (inactive) |
| CCNc1nc2[nH]c(=O)c3c(c2s1)OC(N)=C(C#N)C3c1cccs1 (stereo not given) | 17.9% (inactive) |
| CCOP(=O)(OCC)C(NC(=O)c1ccc(OC)cc1)C(Cl)(Cl)Cl (stereo not given) | 16.4% (inactive) |
| CC(=NCc1ccc2c(c1)OCO2)c1c(O)[nH]c(=O)[nH]c1=O | -16% (inactive) |
| O=c1c2ccccc2nc(/C=C/c2ccc(F)cc2)n1-c1ccccc1O | 60.9% (active) |
| O=C1NC(=O)N(Cc2ccco2)C(=O)/C1=C\c1ccc(-c2ccc(F)cc2)o1 | -9.82% (inactive) |
| CN(C)c1nc(N(C)C)nc(N(C#N)CCCl)n1 | 28.9% (inactive) |
| CN1CCN(/N=C/c2c[nH]c3ccccc23)CC1 | -22.1% (inactive) |
| CC(=O)N(C1=NCCCS1)c1ccccc1F | 14.4% (inactive) |
| O=Cc1cn(Cc2ccc(F)cc2Cl)c2ccccc12 | 50.9% (active) |
| NCCc1ccc(S(=O)(=O)F)cc1 | 5.92% (inactive) |
| Cc1cccc(-n2c(O)c(C=NC34CN5CN(CN(C5)C3)C4)c(=O)[nH]c2=O)c1 | -8.36% (inactive) |

| SMILES | inhibition |
| --- | --- |
| Cc1cccc2c(CCN)c[nH]c12 | 13.4% (inactive) |
| c1ccc2sc(C3CCCNC3)nc2c1 (stereo not given) | -26.6% (inactive) |
| CN(C)C(=O)Oc1cc(=O)n2c3c(cccc13)CCC2 | 19.2% (inactive) |
| C[C@]12CC[C@H](O)C[C@H]1CC[C@@H]1C2CC[C@]2(C)[C@@H](C3=CC(=O)OC3)[C@@H](O)C[C@]12O (stereo not given in full) | 45.4% (inactive) |
| CN1CCC(N(C)Cc2cccnc2)CC1 | -0.974% (inactive) |
| COC(=O)N(c1ccc(OC)cc1)P1(=S)OCCC(C)O1 (stereo not given) | 7.17% (inactive) |
| CCOc1ccc(-c2cc(C)[n+](CCN(CC)CC)c(-c3ccc(OCC)cc3)c2)cc1 | 90.7% (active) |
| Cc1ccc(C)c(NC2=NCCCS2)c1 | 11.6% (inactive) |
| CC12CN3CC(C)(CN(C1)C3c1cccs1)C2 (stereo not given) | -26.1% (inactive) |
| COc1ccc(CCn2c(O)c(C=NCCCn3ccnc3)c(=O)[nH]c2=O)cc1OC | -17.9% (inactive) |
| CNCC(O)c1cc(F)c(OCc2ccccc2)c(OCc2ccccc2)c1F (stereo not given) | 86.6% (active) |
| Cc1ccc(Cn2nnnc2CN2CCC(n3nnc4ccccc43)CC2)cc1 | 26.2% (inactive) |
| CC[N+]1(C)CCCC(OC(=O)C(O)(c2ccccc2)c2ccccc2)C1 (stereo not given) | 12.9% (inactive) |
| COC(=O)C1=C(c2ccc(-c3ccccc3)c(F)c2)C[C@@H]2CC[C@H]1N2C(=O)NCc1ccc(F)cc1 | 21.7% (inactive) |
| CC(Cc1ccccc1)NC=O (stereo not given) | 12.4% (inactive) |
| COC(=O)C1=C(c2ccc(F)cc2OCc2ccccc2)C[C@@H]2CC[C@H]1N2C(=O)NCc1ccc(Cl)cc1 | 55.7% (active) |
| COC(=O)C1=C(c2cccc(OCc3ccccc3)c2)C[C@@H]2CC[C@H]1N2C(=O)NNCc1ccccc1 | 29.6% (inactive) |
| CC(C)n1c(=O)c(C=Nc2ccc(Br)cc2)c(O)n(Cc2ccco2)c1=O | -33.1% (inactive) |
| COc1ccccc1N=C1SCCCN1C | -4.32% (inactive) |
| COc1ccc2[nH]c3c(c2c1)CCN[C@H]3C | 9.11% (inactive) |
| CCOP(=O)(OCC)C(O)c1ccc(OC)cc1OC (stereo not given) | 19.2% (inactive) |
| COC(=O)C1=C(c2ccccc2OCc2ccccc2)C[C@@H]2CC[C@H]1N2C(=O)NCc1ccc(OC)cc1 | 12.6% (inactive) |
| N#CC1=C(N)Oc2c(c(=O)oc3ccccc23)C1c1ccccc1OC(=O)c1cccs1 (stereo not given) | 62.3% (active) |

| SMILES | inhibition |
| --- | --- |
| CCCCCn1c(=O)c(C(=O)NCc2ccccn2)c(O)c2ccccc21 | 13.9% (inactive) |
| c1ccc(C2NCc3ccccc3-n3cccc32)cc1 (stereo not given) | 19.8% (inactive) |
| COc1ccc(C2N3CC(C)(C)CN23)cc1 (stereo not given) | 4.71% (inactive) |
| O=C(Nc1cccc2ccccc12)N1CCC2(CC1)OCCO2 | -30% (inactive) |
| CC(=C1C(=O)c2ccccc2C1=O)N1CCN(CCN=Cc2c(O)n(C)c(=O)n(C)c2=O)CC1 | -1.58% (inactive) |
| COC(=O)C1=C(c2ccc(F)cc2OCc2ccccc2)C[C@@H]2CC[C@H]1N2C(=O)NCc1ccc(C(C)(C)C)cc1 | 48.4% (inactive) |
| O=C1C2(Cl)C3(Cl)C4(Cl)C(Cl)(Cl)C5(Cl)C3(Cl)C1(Cl)C5(Cl)C24Cl (stereo not given) | 99.3% (active) |
| CCCCn1c(=O)c(C(=O)Nc2ccccc2Cl)c(O)c2ccccc21 | 37.6% (inactive) |
| O=C(O)c1ccccc1NC(=O)C1C2CCC(O2)C1C(=O)O (stereo not given) | 40.4% (inactive) |
| COc1cccc(N2C(=O)NC(=O)/C(=C\c3ccc([N+](=O)[O-])s3)C2=O)c1 | 7.01% (inactive) |
| O=c1[nH]c(=O)n(-c2ccccc2)c(O)c1C=NC12CN3CN(CN(C3)C1)C2 | -21.9% (inactive) |
| CC1(C)Cc2c(C#N)c(N3CCNCC3)nc(-c3ccco3)c2CS1 | 62% (active) |
| CCOP(=O)(OCC)C(NC(=O)c1ccc(C)cc1)C(Cl)(Cl)Cl (stereo not given) | -8.99% (inactive) |
| c1cc2c(cc1C1OCC3C(c4ccc5c(c4)OCO5)OCC13)OCO2 (stereo not given) | 1.17% (inactive) |
| OC1/C(=C/c2ccc(C(F)(F)F)cc2)N2CCC1CC2 (stereo not given) | 17.5% (inactive) |
| CNC(=O)O/N=C(\N)Cc1csc2ccccc12 | 78.8% (active) |
| O=C(O)COc1ccccc1/C=C1\C(=O)NC(=O)N(CCC2=CCCCC2)C1=O | 2.61% (inactive) |
| O=C(c1cc(-c2ccncc2)nc2ccccc12)N1CCC2(CC1)OCCO2 | -28.6% (inactive) |
| CNC(=S)N/N=C1\C2CN3CCN(C2)CC1(c1ccccc1)C3 | -27.4% (inactive) |
| CCOc1ccc(C2SCC(=O)Nc3c2c(C)nn3C2CCOC(C)(C)C2)cc1 (stereo not given) | 3.37% (inactive) |
| CCC(=O)c1ccc(OCC(=O)N2CCN(CC(=O)Nc3ccc(C)cc3)CC2)cc1 | 30% (inactive) |
| CC(C)c1c(CN(C)C(C)Cc2ccccc2)n(C)n(-c2ccccc2)c1=O (stereo not given) | -0.74% (inactive) |
| Cc1cc2ccccn2c1C(C[N+](=O)[O-])c1c(F)cccc1Cl (stereo not given) | 97.4% (active) |

| SMILES | inhibition |
| --- | --- |
| O=C1NC(=O)C(C/C=C/c2ccccc2)C(=O)N1 | -4.93% (inactive) |
| CCCCCCCCCCCCn1ccc(=N)cc1 | 97.2% (active) |
| O=C(c1cc2nc(-c3ccccc3)cc(-c3ccccc3)n2n1)N1CCC2(CC1)OCCO2 | 55.7% (active) |
| O=c1c2ccccc2nc(/C=C/c2ccco2)n1-c1ccccc1O | -1.65% (inactive) |
| COC1=CC=C2[C@H]3Cc4ccc(OC)c5c4[C@@]2(CCN3C)C1O5 (stereo not given in full) | 11% (inactive) |
| O=C1NC(=O)C(CCc2ccccn2)(Cc2cccc(Cl)c2Cl)C(=O)N1c1ccc(Br)cc1 (stereo not given) | 17.3% (inactive) |
| CN(C)CCN(CC1CCCN(Cc2ccccc2F)C1)C(=O)Cc1ccc(F)c(F)c1 (stereo not given) | 15.4% (inactive) |
| CC(C(=O)Nc1ccc(Cl)cc1Cl)N1CC=C(c2ccccc2)CC1 (stereo not given) | -0.882% (inactive) |
| COC(=O)C1=C(c2ccc(F)cc2OCc2ccccc2)C[C@@H]2CC[C@H]1N2C(=O)NCc1ccc2[nH]ccc2c1 | 52.5% (active) |
| c1ccc(CCNC2CCCCCC2)cc1 | 24.6% (inactive) |
| CCCn1c(C(=O)c2ccccc2OC)nc2ccccc21 | 10.6% (inactive) |
| COc1cc(-n2c(=S)[nH]c3ccc(C)cc3c2=O)c(Cl)cc1Cl | 40.1% (inactive) |
| CCCCC(=O)N/N=C/c1c(O)n(CC)c(=S)n(CC)c1=O | 10.6% (inactive) |
| CC(=O)NC(=O)NC(C)Cc1ccccc1 (stereo not given) | 15.7% (inactive) |
| CC(Cc1ccccc1)NCCC(c1ccccc1)c1ccccc1 (stereo not given) | 63% (active) |
| CCCCC(=O)N/N=C/c1c(O)n(-c2ccccc2)c(=O)[nH]c1=O | 10.7% (inactive) |
| CCCCC(=O)N/N=C/c1c(O)n(CCC2=CCCCC2)c(=O)[nH]c1=O | 50.4% (active) |
| Cc1ccc(-c2cc(C(=O)N3CCC4(CC3)OCCO4)no2)cc1 | -32.3% (inactive) |
| Cc1cc(=O)oc2c(C)c(OCC(=O)N3CCN(Cc4ccc5c(c4)OCO5)CC3)ccc12 | 1.14% (inactive) |
| CCCCCn1c(=O)c(C(=O)NCc2ccccc2)c(O)c2ccccc21 | 62.6% (active) |
| COC(=O)[C@@H]1C(OC(=O)c2ccccc2)CC2CCC1N2C (stereo not given in full) | 5.75% (inactive) |
